Experimental data taken from PubChem BioAssay (NCATS).
Results filed as inconclusive are left out. Entries that show only a call come without a potency. Activity calls are given as the source filed them. Calls come from the whole dose curve; as a rule, active = well fitted inhibition curve with a large enough effect; inconclusive = small, poorly fitted or top-dose-only effect; inactive = no such curve, though single readings can be large or run the other way.

system: Zika virus NS2B-NS3 protease (linked construct); assay: Primary screen NINDS Rhodamine qHTS for Zika virus inhibitors (AID 1347160); conditions: purified NS2B-NS3 protease, Rhodamine110 substrate fluorescence; series mostly up to 57.1 µM; note: nearly all actives have a fitted effect of over 55% in size
In short: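 Rhodamine110-peptide cleavage (1.5 µM substrate) by 25 nM linked NS2B-NS3 enzyme at pH 8.0 (Tris, Tween 20), after 15 min RT preincubation with compounds; 15-min fluorescence change normalized to controls and Hill-fitted.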

| Structure (SMILES) | Potency | outcome | activity change, negative = inhibition |
| --- | --- | --- | --- |
| C/C(=C\Cc1c(O)c(Cl)c(C)c(C=O)c1O)CC/C=C(\C)[C@H]1CC(=O)C(C)(C)O1 | inactive |  |  |
| C/C=C(/C)C(=O)OC1CC(C)(C)CC2C3=CCC4C5(C)CCC(O[C@@H]6O[C@H](C(=O)O)[C@@H](O)[C@H](O)[C@H]6O[C@@H]6O[C@H](CO)[C@H](O)[C@H](O[C@@H]7OC[C@H](O)[C@H](O)[C@H]7O[C@@H]7O[C@H](CO)[C@@H](O)[C@H](O)[C@H]7O)[C@H]6O)C(C)(C)C5CCC4(C)C3(C)C(O)C(O)C12CO (stereo not given in full) |  | inactive [at 10.7 µM] |  |
| COc1ccc(CCO[C@@H]2O[C@H](CO[C@H]3OC[C@](O)(CO)[C@H]3O)[C@@H](OC(=O)/C=C/c3ccc(O)c(O)c3)[C@H](O[C@@H]3O[C@@H](C)[C@H](O)[C@@H](O)[C@H]3O)[C@H]2O)cc1OC | inactive |  |  |
| NC(N)=N/N=C/c1ccccc1Cl | inactive |  |  |
| CC(C)(Cc1ccccc1)NCC(O)c1ccc(O)c(NS(C)(=O)=O)c1 (stereo not given) | inactive |  |  |
| COc1c(C(O)CC(C)C)ccc2c1C(=O)OCc1cc(C)cc(O)c1O2 (stereo not given) | inactive |  |  |
| CCn1c2ccccc2c2cc(Nc3ccnc(NCCCN4CCOCC4)n3)ccc21 | inactive |  |  |
| C/C=C(/C)C(=O)O[C@@H]1C[C@@H](OC(=O)CC(C)C)C2(C)C3C(=O)C=C(C)C2C3C1(C)C (stereo not given in full) | inactive |  |  |
| Nc1c(S(=O)(=O)c2ccccc2)c2nc3ccccc3nc2n1-c1ccc(F)cc1 | inactive |  |  |
| C=C1C(=O)OC2CC(C)C(CCC(C)O)=CCC12 (stereo not given) | inactive |  |  |
| CC(=O)N[C@H]1[C@H](O[C@H]2CC[C@@]3(C)C(CC[C@]4(C)C3CC=C3C5CC(C)(C)CC[C@]5(C(=O)O)C(O)C[C@]34C)C2(C)C)O[C@H](CO[C@@H]2O[C@H](C)[C@H](O)[C@H](O)[C@H]2O[C@@H]2OC[C@@H](O)[C@H](O)[C@H]2O)[C@@H](O)[C@@H]1O (stereo not given in full) | inactive |  |  |
| C=C1CCCC2(C)CCC(C(C)(C)OC3OC(C)C(O)C(O)C3OC(=O)/C(C)=C\C)CC12 (stereo not given) | inactive |  |  |
| C=C1C(=O)O[C@@H]2C[C@H](C)C3=CC(=O)[C@H](O)[C@@]3(C)C[C@H]12 | inactive |  |  |
| C=CC(C)(O)CC/C=C(/C)COC(=O)C(C)C1CCC(C)(C=C)O1 (stereo not given) | inactive |  |  |
| O=C1c2ccc(Nc3ccc(F)cc3F)cc2CCc2ccc(OCC(O)CO)cc21 (stereo not given) | inactive |  |  |
| COc1cc2ncnc(Nc3ccc(F)c(Cl)c3)c2cc1O | inactive |  |  |
| C/C=C(\C)C(=O)O[C@H]1C=C(CO)C(=O)[C@H](OC(C)=O)[C@H]1C(C)C | inactive |  |  |
| CCCc1cc(C)n(C)c(=O)c1CN(C)C(=O)c1cc(-c2ccc(N3CCN(C(C)C)CC3)nc2)cc2c1cnn2C(C)C | inactive |  |  |
| C[C@@H](NC(=O)[C@H](O)c1cc(F)cc(F)c1)C(=O)N[C@@H]1C(=O)N(C)c2ccccc2-c2ccccc21 | inactive |  |  |
| CC1OC(OC2C(O)COC(O[C@@H]3[C@@H](O)[C@@H](O)[C@H](OC4C(OC(=O)[C@]56CCC(C)(C)CC5C5=CCC7[C@@]8(C)C[C@H](O)[C@H](OC9OC(CO)C(O)C(O)C9O)[C@@](C)(CO)C8[C@H](O)C[C@@]7(C)[C@]5(C)CC6)OCC(O)C4O)O[C@H]3C)C2O)C(O)C(O)C1O (stereo not given in full) |  | inactive [at 10.7 µM] |  |

| Structure (SMILES) | Potency | outcome | activity change, negative = inhibition |
| --- | --- | --- | --- |
| C=C1C(=O)O[C@H]2C1CCC(C)=C1C(=O)C=C(C)[C@@]12O (stereo not given in full) | inactive |  |  |
| O=C1Cc2c([nH]c3ccc(Br)cc23)-c2ncccc2N1 | inactive |  |  |
| COc1cc(C(N)=O)nc(-c2ccccn2)c1O | inactive |  |  |
| CCOC(=O)c1ccc(OCCC2CCN(c3ccc(C)nn3)CC2)cc1 | inactive |  |  |
| C=C1C(=O)O[C@H]2/C=C(/C)[C@@H](OC(C)=O)C/C=C(\C)C[C@@H](OC(=O)/C(=C/C)COC(=O)/C(=C/C)CO)[C@@H]12 | inactive |  |  |
| C=C1C(=O)OC2/C=C(\C)CC/C=C(\C=O)C(OC)C(OC(=O)C(C)CC)C12 (stereo not given) | inactive |  |  |
| O=C1COC2(CCN(S(=O)(=O)c3ccc(-c4ccc5cccnc5c4)cc3)CC2)CN1C1CC1 | inactive |  |  |
| Cc1cnn(-c2ccccc2)c1NC(=O)COCc1ccccc1 | inactive |  |  |
| COc1cccc(OCCCN)c1-c1cc(Nc2cnc(C#N)cn2)n[nH]1 | inactive |  |  |
| O[C@@](Cc1ncc(CC2(C(F)(F)F)CC2)[nH]1)(c1ccc(-n2cccn2)cc1)C(F)(F)F | inactive |  |  |
| O=C(NCC1(c2nc(-c3ccccc3)cs2)CCOCC1)c1cccc(-c2noc(C(F)(F)F)n2)c1 | inactive |  |  |
| CCC/C=C/C(=O)O[C@H]1CC(C)(C)CC2[C@@]13[C@H](O)C[C@]1(C)[C@@]2(CCC2[C@@]4(C)CC[C@H](O[C@@H]5O[C@H](C(=O)O)[C@@H](O)[C@H](O[C@@H]6O[C@H](CO)[C@H](O)[C@H](O)[C@H]6O[C@@H]6O[C@@H](C)[C@H](O)[C@@H](O)[C@H]6O[C@@H]6OC[C@](O)(CO)[C@H]6O)[C@H]5O[C@@H]5O[C@H](CO)[C@H](O)[C@H](O)[C@H]5O)C(C)(C)C4CC[C@]21C)O[C@H]3O (stereo not given in full) |  |  | -24.8% [at 10.7 µM] (inactive) |
| CC(C)(C)c1ccc(-c2nc3c(N4CCN(Cc5ccc6nccnc6c5)CC4)cccc3[nH]2)cc1 | inactive |  |  |
| C1=Cc2ccccc2C(=C2CCN(CCCCc3nn[nH]n3)CC2)c2ccccc21 | inactive |  |  |
| COc1c(C(C)C)c(O)c(O)c2c1C(OC)[C@H]1OC(=O)[C@@]23CCCC(C)(C)[C@H]13 (stereo not given in full) | inactive |  |  |
| O=C(NCc1ccccc1)c1ccc2c(=O)n(-c3cccc(C(F)(F)F)c3)c(=S)[nH]c2c1 | inactive |  |  |
| Cc1[nH]c2ccccc2c1CCNC(=O)c1cccs1 | inactive |  |  |
| CCN(Cc1cc(Nc2nc(C)cn3c(-c4cn[nH]c4)cnc23)sn1)C(C)(C)CO | inactive |  |  |
| CC1CC(=O)C2=C(C1)C1OC1C1(O)C2C(=O)c2cccc(O)c2C1O (stereo not given) | inactive |  |  |
| c1cc(-c2cnn3cc(-c4ccc(N5CCNCC5)cc4)cnc23)c2cccnc2c1 | inactive |  |  |
